Data from PubChem BioAssay AID720504 (National Center for Advancing Translational Sciences (NCATS), 2013).
Several values for one entry are separate records, joined by “and”; a condition that tells them apart may be missing. Equal values may be shown once. About 10,000 (2.8%) of roughly 360,000 compounds were called active. Roughly 4% stayed inconclusive and do not appear here. The sample as a whole holds a higher share of actives than the screen did. Values without a mark were called inactive. The call rests on the fitted dose curve; in most records, active means well fitted inhibition curve with a large enough effect; inconclusive means small, poorly fitted or top-dose-only effect; inactive means flat fitted curve, though single readings scatter.

Target: Serine/threonine-protein kinase PLK1 (Homo sapiens) (UniProt P53350)
Sequence (P53350 whole entry, looked up, the tested form may be a part): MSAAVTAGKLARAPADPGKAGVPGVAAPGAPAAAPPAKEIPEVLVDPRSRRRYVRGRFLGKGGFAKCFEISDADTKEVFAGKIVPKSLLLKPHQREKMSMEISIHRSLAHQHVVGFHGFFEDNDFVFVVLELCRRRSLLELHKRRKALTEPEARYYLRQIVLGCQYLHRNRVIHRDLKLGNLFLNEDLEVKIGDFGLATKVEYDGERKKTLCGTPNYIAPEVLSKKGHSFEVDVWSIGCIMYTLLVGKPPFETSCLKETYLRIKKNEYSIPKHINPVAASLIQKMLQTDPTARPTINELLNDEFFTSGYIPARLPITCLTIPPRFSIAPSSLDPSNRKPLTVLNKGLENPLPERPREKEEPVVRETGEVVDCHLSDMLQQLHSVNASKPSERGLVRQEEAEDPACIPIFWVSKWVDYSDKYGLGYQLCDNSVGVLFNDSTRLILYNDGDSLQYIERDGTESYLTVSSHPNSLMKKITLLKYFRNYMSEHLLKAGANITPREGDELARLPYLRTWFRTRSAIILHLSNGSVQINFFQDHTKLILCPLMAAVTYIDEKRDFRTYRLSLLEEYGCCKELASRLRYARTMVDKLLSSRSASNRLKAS
Test: qHTS for Inhibitors of PLK1-PDB (polo-like kinase 1 - polo-box domain): Primary Screen; further: nearly all actives have a fitted effect of over 65% in size; on max response, negative = inhibition: series mostly up to about 57 µM
Settings: Plk1 PBD binding of FITC phosphopeptide, fluorescence polarization
On the % scale 0 is the no-effect control and ±100 the full control effect; potency means the concentration at half of the fitted maximal effect.

Row | SMILES | max response, negative = inhibition | Potency
1 | Cc1ccccc1CSc1nnc(-c2ccccc2)c(=O)[nH]1 | -22.2% | –
2 | O=S(=O)(NC1CCCCC1N1CCC(O)CC1)c1ccc(Cl)cc1 (stereo unspecified) | -6.48% | –
3 | Cc1ccc(C)c(NC(=S)NNC(=S)Nc2ccc(C(C)C)cc2)c1 | – | 18.9 µM (active)
4 | CCC(=O)NC(=S)Nc1ccc(NC(=O)c2ccco2)c(Cl)c1 | – | 29.9 µM (active)
5 | CCOc1cc(C)ccc1OCc1nnc(SCC(=O)Nc2cccc(C(=O)O)c2)n1-c1ccccc1 | -7.97% | –
6 | COc1ccc(C(C)(NC(C)=O)c2nc(-c3ccc(S(C)(=O)=O)cc3)cs2)cc1 (stereo unspecified) | 0.405% | –
7 | COc1cccc(Nc2nnc(SCC(=O)N3CC(=O)Nc4ccccc43)s2)c1 | – | 26.7 µM (active)
8 | COC(=O)[C@]12CCCCC=C1N(Cc1ccc3c(c1)OCO3)C(=O)[C@H](CC(=O)N1CCOCC1)C2 | -9.01% | –
9 | CCCCC(=O)N(C)c1c(CC)nc2c(OCc3ccc(S(C)(=O)=O)cc3)cccn12 | -6.21% | –
10 | c1ccc2sc(NN=C3CCCC3)nc2c1 | – | 26.7 µM (active)
11 | COc1ccc(NC(=O)c2cc(=O)[nH]c3ccccc23)cc1S(=O)(=O)N1CCOCC1 | -1.4% | –
12 | Cn1c(CNC(=O)c2ccco2)nnc1SCC(=O)N1CCN(c2ccccc2)CC1 | -4.04% | –
13 | CC1(C(=O)NS(=O)(=O)c2cccc(F)c2)CCN1C(=O)Cc1cc(F)ccc1F (stereo unspecified) | 1.7% | –
14 | COc1ccc(CN2C[C@H]3CON(C)[C@H]3C[C@H]2c2ccc(-c3cccc(F)c3)cc2)cc1 | 5.3% | –
15 | CC(C)c1ccc(OCC(O)Cn2cnc3ccccc32)cc1 (stereo unspecified) | -4.3% | –
16 | CCc1nc2c(OCc3ccc(C(=O)OC)cc3)cccn2c1N(C)C(=O)C(C)C | -10.3% | –
17 | CC(=O)Nc1cccc(-c2cc(NC=O)c3ncc(-c4ccc(F)c(Cl)c4)n3c2)c1 | -21.6% | –
18 | Cc1cc(C(=O)OCC(=O)Nc2nnc(C(C)C)s2)c2ccccc2n1 | -7.1% | –
19 | Cc1cc(C)c([N+](=O)[O-])cc1-c1ccc(/C=N/NC(=O)c2nonc2N)o1 | 0.266% | –

Row | SMILES | max response, negative = inhibition | Potency
20 | CCOC(=O)C1CCCN(C(=O)c2cccc3ccccc23)CC1 (stereo unspecified) | -9.5% | –
21 | O=C(Nc1ccc(S(=O)(=O)Nc2ncccn2)cc1)C12CC3CC(CC(C3)C1)C2 | -7.71% | –
22 | O=S1(=O)CCN(Cc2ccccc2)CC1 | -2.26% | –
23 | Cc1cccc(C)c1NC(=O)C1CCCN1C(=O)OC(C)(C)C (stereo unspecified) | – | 23.8 µM (active)
24 | CCC(CC)c1nnc(NC(=O)C2=COCCO2)s1 | -0.0349% | –
25 | Cc1sc2ncn(CC(=O)NCCCC(=O)NCc3ccc(F)cc3)c(=O)c2c1C | -9.91% | –
26 | C[C@@H](NC(=O)OC(C)(C)C)c1nnc(S(=O)(=O)Cc2ccccc2)o1 | – | 13.4 µM (active)
27 | CCCCNC(=O)C[C@@H]1C[C@@]2(C(=O)OCC)CCC=C2N(Cc2ccco2)C1=O | -10.8% | –
28 | Cc1cc(C)cc(NC(=O)CN2C(=O)c3ccccc3C2=O)c1 | -3.07% | –
29 | CCCOc1ccc(F)cc1-c1cc(C(=O)Nc2ccc(F)c(Cl)c2)[nH]n1 | 0.655% | –
30 | CCOC(=O)C1CCN(CC(=O)Nc2ccc(OC)c(S(=O)(=O)N3CCCCC3)c2)CC1 | 3.48% | –
31 | CC(C)=C1SC(N2CCN(c3cccc(C)c3)CC2)=NC1=O | -13.5% | –
32 | COc1ccc(C(C(=O)NC(C)(C)C)N(Cc2ccc(F)cc2)C(=O)CCC(=O)Nc2cc(C)on2)cc1 (stereo unspecified) | -11.5% | –
33 | C[C@H]1CN([C@@H](C)CO)C(=O)c2cc(-c3cccc(F)c3)cnc2O[C@@H]1CN(C)S(C)(=O)=O | -9.21% | –
34 | CCOC(=O)[C@]12CCCC=C1N(CCC1=CCCCC1)C(=O)[C@H](CC(=O)N1CCCCC1)C2 | -0.904% | –
35 | CCCNC(=O)C1(C)CCN(Cc2ccc(Cl)c(Cl)c2)C1 (stereo unspecified) | -1.65% | –
36 | COc1ccc(N2CCN(C(=O)Cn3cnc4sc(C)c(S(=O)(=O)N5CCOCC5)c4c3=O)CC2)cc1 | -11.3% | –
37 | COc1ccc(C(=O)N2CCCN(C)CC2)c(OC)c1 | 1.15% | –
38 | Cc1nnc(SCC(=O)Nc2cccc(N)c2)n1-c1ccccc1 | – | 26.7 µM (active)

Row | SMILES | max response, negative = inhibition | Potency
39 | CCc1nc2c(OCC(N)=O)cccn2c1N(C)C(=O)c1ccc(OC)cc1 | -13.5% | –
40 | O=C(COC(=O)c1cncc(Br)c1)Nc1ccc(S(=O)(=O)N2CCOCC2)cc1 | -5.27% | –
41 | O=C1Nc2ccccc2NC(c2ccc3c(c2)OCO3)=C1N(Cc1ccc(F)cc1)C(=O)c1ccco1 | -4.45% | –
42 | COc1ccc(S(=O)(=O)N(C)C)cc1NC(=O)COC(=O)c1n[nH]c2ccccc12 | -0.239% | –
43 | O=C(Oc1ccccc1C(=S)N1CCCCC1)c1cc([N+](=O)[O-])cc([N+](=O)[O-])c1 | – | 2.12 µM (active) and 2.67 µM (active)
44 | CC1CC(=O)N(CC(=O)Nc2cccc(Cl)c2)c2ccccc2S1(=O)=O (stereo unspecified) | -2.47% | –
45 | O=C(CCN1CCCCC1)Nc1ccc(F)c(F)c1 | -0.714% | –
46 | COc1ccccc1C1C(C#N)=C(N)Oc2c1c(-c1ccccc1)nn2-c1ccccc1 (stereo unspecified) | -0.276% | –
47 | Cc1nc2ccccc2c(=O)n1CCCn1ccnc1 | – | 21.2 µM (active)
48 | Cc1ccccc1NC(=O)CCOc1ccccc1 | -11.8% | –
49 | CN(Cc1nc2ccccc2s1)C(=O)c1ccc(F)cc1 | -6.86% | –
50 | Fc1ccc(OCc2nn3c(Cn4nnc5ccccc54)nnc3s2)cc1 | – | 11.9 µM (active)
51 | CC1(C(=O)NCc2ccc3c(c2)OCO3)CCN1CCc1ccccc1 (stereo unspecified) | 2.52% | –
52 | Cc1cc(C)c(NC(=O)CN2CCCCCC2)c(C)c1 | -2.23% | –
53 | NC(=O)C1(C(N)=O)OC1c1ccc(Cl)cc1Cl (stereo unspecified) | – | 16.8 µM (active)
54 | Cc1ccc(S(=O)(=O)/N=C(/Nc2ccccn2)c2ccc(Cl)cc2)cc1 | -1.19% | –
55 | CCCCN1C(=O)C(CC(=O)NC(c2ccccc2)c2ccccc2)CC(C(=O)N2CCOCC2)=C1C (stereo unspecified) | -4.16% | –
56 | C[C@H]1COc2cc(N3CCSCC3)ccc2S(=O)(=O)N1 | -1.34% | –
